# Assay results from PubChem BioAssay (NCI).
# About 83,000 compounds went through this panel and 20% of them were active in at least one assay; those are over-represented in the sample as a whole.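 Single-concentration screen, 48 h exposure, 96-well plates. Endpoint: percent growth. Below 10 = active.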 A number with no mark means an inactive call. Activity calls are given as the source filed them.
# Assays:
# Assay in all cases: NCI-60 one-dose screen, 48 h (100 = growth as untreated, 0 = no growth, -100 = all killed)
# Conditions in all cases: 10 µM unless noted
# [1] = tested on: RPMI-8226 leukemia
# [2] = tested on: OVCAR-8 ovarian
# [3] = tested on: OVCAR-5 ovarian
# [4] = tested on: SK-OV-3 ovarian
# [5] = tested on: IGROV1 ovarian
# [6] = tested on: OVCAR-3 ovarian
# [7] = tested on: HS 578T breast
# [8] = tested on: NCI/ADR-RES ovarian
# [9] = tested on: T-47D breast
# [10] = tested on: BT-549 breast
# [11] = tested on: MDA-MB-435 melanoma
# [12] = tested on: SW-620 colon
# [13] = tested on: MCF7 breast
# [14] = tested on: HCT-116 colon
# [15] = tested on: HCC-2998 colon
# [16] = tested on: KM12 colon
# [17] = tested on: OVCAR-4 ovarian
SMILES,growth [1],growth [2],growth [3],growth [4],growth [5],growth [6],growth [7],growth [8],growth [9],growth [10],growth [11],growth [12],growth [13],growth [14],growth [15],growth [16],growth [17]
C=C1CCC2C3(C)COC(c4ccc(OC)cc4Br)OC3CCC2(C)C1/C=C/C1=CCOC1=O (stereo not drawn),7.47% (active),79.3%,98.3%,97.5%,79.8%,80.8%,94.7%,68.6%,41.3%,73.8%,93.7%,84%,60.7%,53.9%,57.9%,83.4%,–
CC(C)C1=C[C@@]23CC[C@@H]4[C@](C)(CCC[C@@]4(C)C(=O)OCC#CCN4CCCC4)[C@H]2C[C@@H]1[C@H]1C(=O)OC(=O)[C@H]13,80.3%,115%,97.3%,90.5%,81.9%,94.2%,99.2%,99.3%,73.9%,87.7%,102%,109%,84.7%,88.8%,108%,87.3%,–
O=C(/C=C/c1cccc(Br)c1)c1ccccc1,23.6%,88.7%,–,82.1%,84.8%,98.3%,101%,103%,52%,76.6%,80.9%,69.9%,12.6%,47.1%,96.4%,70.9%,90.6%
CC/C(=C(\c1ccccc1)c1ccc(OCCNC)cc1)c1ccccc1,-40.9% (active),-49.6% (active),–,-53.8% (active),-93% (active),-92.1% (active),-55.6% (active),-87.3% (active),–,-91.2% (active),-93.8% (active),-57.6% (active),-95.8% (active),-96% (active),-99.7% (active),-77.7% (active),-67.1% (active)
